Results on six compounds are retold here after PubChem BioAssay (NCATS).

Inconclusive results are not listed. Active and inactive are the calls of the source. Unless noted, calls come from the whole dose curve; as a rule, active = well fitted curve in the direction sought with a large enough effect; inconclusive = small, poorly fitted or top-dose-only effect, or another doubt; inactive = no such curve, though single readings can be large; an effect the other way counts as inactive or inconclusive.

In test [1] the target is Cytochrome P450 3A4 (Homo sapiens) (UniProt P08684). Put plainly: qHTS Assay for Inhibitors and Substrates of Cytochrome P450 3A4 (AID 884). Note: % is set by controls: 0 for no effect and ±100 for the full control effect; nearly all actives have a fitted effect of over 50% in size. The procedure, abridged:
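Luminescent readout of luciferin produced by CYP3A4 (20 nM) dealkylation of Luciferin-PPXE, 25 uM (its KM). NADPH-driven reaction ran 60 min at RT after 10 min compound preincubation; data scaled to 57 uM ketoconazole as 100% inhibition.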
For orientation: qHTS replaces the single test concentration by a dilution series.

Test [2] is described as follows: Confirmation and Secondary Assay for Modulators of Hemoglobin Beta Chain Splicing at IVS2 654 locus (AID 910).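 Note: HeLa cells stably carrying EGFP split by mutant beta-globin IVS2-654 intron; % of control where 0% means no effect.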 A digest of the protocol:
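HeLa cells stably expressing EGFP interrupted by β-globin IVS2-654 intron, seeded overnight in Opti-MEM/2% FCS, then treated 2 days at 37 °C. Restored splicing read as total peak GFP intensity per well by laser scanning cytometry (488 nm excitation, 500–520 nm emission); 500 nM antisense PNA as control.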

Test [3] is described as follows: Confirmation and Secondary Assay for Modulators of Hemoglobin Beta Chain Splicing at IVS2 705 locus (AID 930).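 Note: HeLa cells stably expressing the EGFP-705 splicing reporter; GFP fluorescence per well restored by corrected splicing of the IVS2-705 intron in EGFP; % of control where 0% means no effect.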 A digest of the protocol:
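Secondary splice-site specificity test uses HeLa expressing CMV-driven EGFP interrupted by IVS2-705; cells were treated 2 days at 37C with 500 nM antisense PNA as positive control.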

The nature of test [4]: qHTS Assay for Lipid Storage Modulators (AID 1519; calls by dose curve; for activity change, negative = inhibition: % is set by controls: 0 for no effect and ±100 for the full control effect). As to conditions: Drosophila S3 cells, BODIPY lipid droplet/cell ratio, laser cytometry, cells loaded with oleic acid; for activity change, negative = inhibition: at 57.5 µM (top of the series). The procedure, abridged:
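Cells seeded at 5,000 per well were treated with compounds over a concentration series and loaded with oleic acid (400 uM, as added). Lipid droplet fluorescence (488 nm excitation, 500-530 nm channel) was read by laser-scanning cytometry and normalized to 20 uM Triacsin C.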

Test [5] has as its target Luciferin 4-monooxygenase (Photinus pyralis) (UniProt P08659). Description: Biochemical firefly luciferase enzyme assay for NPC (AID 624030).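 Note: purified P. pyralis luciferase at 10 nM with luciferin and ATP substrate; 0% = DMSO and -100% = full luciferase inhibition by PTC124 control; nearly all actives have a fitted effect of over 70% in size.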 A digest of the protocol: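 Purified P. pyralis luciferase at 10 nM in 50 mM Tris Acetate (final), luminescence read within 5 minutes of enzyme addition to compounds. Activity normalised to PTC124 versus DMSO; concentration-response curves classed by r2, magnitude and activity.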

Test [6] in a line: qHTS profiling for inhibitors of Plasmodium falciparum proliferation (AID 504749).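 Note: 0% = DMSO vehicle and full inhibition = artemisinin control; nearly all actives have a fitted effect of over 60% in size.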 Conditions: P. falciparum in erythrocytes, SYBR Green DNA, 72 h, at 28.7 µM (top of the series). A digest of the protocol:
(§1)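 Each compound contacts P. falciparum-infected red blood cells for 72 h at 37 C; lysis buffer (Tris, EDTA, saponin, Triton X, SYBR Green I) is added and fluorescence measured next morning; values normalized to controls.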

Test [7] relates to CP194. Described as above. As to conditions: P. falciparum in erythrocytes, SYBR Green DNA, 72 h; series mostly up to 12.8 µM. A digest of the protocol:
as §1

Test [8] deals with CP201. The description is as above. Conditions: P. falciparum in erythrocytes, SYBR Green DNA, 72 h; series mostly up to 12.8 µM. A digest of the protocol:
as §1

Test [9] concerns CP262. The description is as above. Conditions: P. falciparum in erythrocytes, SYBR Green DNA, 72 h; series mostly up to 12.8 µM. The procedure, abridged:
as §1

Test [10] has as its system CP268. The test is described as above. Conditions: P. falciparum in erythrocytes, SYBR Green DNA, 72 h; series mostly up to 12.8 µM. A digest of the protocol:
as §1

For test [11], the system named is CP269. The test is described as above. As to conditions: P. falciparum in erythrocytes, SYBR Green DNA, 72 h; series mostly up to 12.8 µM. The procedure, abridged: as §1
Test [12] relates to CP286. The description is as above. Conditions: P. falciparum in erythrocytes, SYBR Green DNA, 72 h; series mostly up to 12.8 µM. A digest of the protocol: as §1
Test [13] has as its system CP305. The test is described as above. Conditions: P. falciparum in erythrocytes, SYBR Green DNA, 72 h; series mostly up to 12.8 µM. The procedure, abridged:
as §1

In test [14] the test system is DIV30. Described as above. Conditions: P. falciparum in erythrocytes, SYBR Green DNA, 72 h; series mostly up to 12.8 µM. A digest of the protocol:
as §1

The test system of test [15] is FAB9. The test is described as above. Conditions: P. falciparum in erythrocytes, SYBR Green DNA, 72 h; series mostly up to 12.8 µM. The procedure, abridged:
as §1

Test [16] relates to JCK. The test is described as above. Conditions: P. falciparum in erythrocytes, SYBR Green DNA, 72 h; series mostly up to 12.8 µM. The procedure, abridged:
as §1

Test [17] has as its system PC49. The description is as above. Conditions: P. falciparum in erythrocytes, SYBR Green DNA, 72 h; series mostly up to 12.8 µM. A digest of the protocol: as §1
Test [18] addresses Ubiquitin carboxyl-terminal hydrolase 1 (Homo sapiens) (UniProt O94782). Description: Inhibitors of USP1/UAF1: Pilot qHTS (AID 504865).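 Note: rhodamine fluorescence freed from ubiquitin-rhodamine substrate followed over time; top concentration of the series differs between compounds; % is set by controls: 0 for no effect and ±100 for the full control effect; nearly all actives have a fitted effect of over 35% in size.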 A digest of the protocol: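 Enzyme-free wells gave the negative control, while test wells held 1nM USP1/UAF1 preincubated with compound for 15 min at room temperature. Ub-Rho at 150nM final started the reaction, and fluorescence at 480/540 nm was recorded kinetically.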

The target in test [19] is DNA dC->dU-editing enzyme APOBEC-3G (Homo sapiens) (UniProt Q9HC16). Description: qHTS for inhibitors of Vif-A3G interactions: Validation (AID 588379). Note: 0% is about no effect. A digest of the protocol:
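Yellow fluorescence (Ex 488, Em 500-530) of Vif-coexpressing HeLa A3G-eYFP cells, scanned by Acumen cytometer, reports blocked A3G degradation. Cells plated at 700/well overnight at 37 deg C before compound addition, then a further overnight compound incubation at 37 deg C.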

For test [20], the target named is Cytochrome P450 3A4 (Homo sapiens) (UniProt P08684). Description: qHTS Assay for Activators of Cytochrome P450 3A4 (AID 885). Note: nearly all actives have a fitted effect of over 65% in size. A digest of the protocol:
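Using 20nM recombinant human CYP3A4 in potassium phosphate (200mM), substrate Luciferin-PPXE at 25uM, luminescent luciferin detection followed a 60-min RT NADPH reaction; data scaled to 57 uM ketoconazole.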

Where [21] appears, read: measured here: cell count channel max response.
Setting [22] is: measured here: lipid channel max response.

Ubiquitin carboxyl-terminal hydrolase 1 (Homo sapiens), sequence (O94782 whole entry, looked up): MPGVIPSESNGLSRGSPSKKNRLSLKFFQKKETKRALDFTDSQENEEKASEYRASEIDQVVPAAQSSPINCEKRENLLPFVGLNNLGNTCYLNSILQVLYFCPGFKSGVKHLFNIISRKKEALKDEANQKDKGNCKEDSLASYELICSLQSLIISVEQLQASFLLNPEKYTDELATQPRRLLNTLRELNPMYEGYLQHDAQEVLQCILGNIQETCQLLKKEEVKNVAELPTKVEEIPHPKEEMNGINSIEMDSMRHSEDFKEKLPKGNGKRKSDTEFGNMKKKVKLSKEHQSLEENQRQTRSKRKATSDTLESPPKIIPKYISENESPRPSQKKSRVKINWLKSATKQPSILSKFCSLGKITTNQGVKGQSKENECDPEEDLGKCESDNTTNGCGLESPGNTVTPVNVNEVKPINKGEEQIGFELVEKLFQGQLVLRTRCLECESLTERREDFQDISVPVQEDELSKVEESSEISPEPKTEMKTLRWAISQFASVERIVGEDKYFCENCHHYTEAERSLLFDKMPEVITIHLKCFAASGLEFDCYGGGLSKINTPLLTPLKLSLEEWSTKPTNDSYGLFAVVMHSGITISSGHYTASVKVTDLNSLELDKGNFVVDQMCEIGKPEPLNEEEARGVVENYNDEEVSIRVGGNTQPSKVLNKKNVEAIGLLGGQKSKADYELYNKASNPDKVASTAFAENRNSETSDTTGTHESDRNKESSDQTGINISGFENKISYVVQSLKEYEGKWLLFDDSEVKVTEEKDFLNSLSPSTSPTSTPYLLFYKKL
Cytochrome P450 3A4 (Homo sapiens), sequence (P08684 whole entry, looked up): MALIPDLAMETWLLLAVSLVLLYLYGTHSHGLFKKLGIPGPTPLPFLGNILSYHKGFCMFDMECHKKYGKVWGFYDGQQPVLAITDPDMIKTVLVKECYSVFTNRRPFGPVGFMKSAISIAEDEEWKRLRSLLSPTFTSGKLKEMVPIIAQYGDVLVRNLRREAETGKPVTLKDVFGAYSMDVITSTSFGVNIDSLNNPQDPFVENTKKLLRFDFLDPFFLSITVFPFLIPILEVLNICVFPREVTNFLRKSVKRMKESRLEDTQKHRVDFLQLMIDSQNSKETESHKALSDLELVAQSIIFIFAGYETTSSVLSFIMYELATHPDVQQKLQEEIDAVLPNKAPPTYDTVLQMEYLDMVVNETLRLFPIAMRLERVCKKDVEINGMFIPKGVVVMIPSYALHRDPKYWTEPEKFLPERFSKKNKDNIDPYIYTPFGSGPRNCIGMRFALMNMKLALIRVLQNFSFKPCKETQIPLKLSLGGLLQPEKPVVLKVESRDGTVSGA
Luciferin 4-monooxygenase (Photinus pyralis), sequence (P08659 whole entry, looked up): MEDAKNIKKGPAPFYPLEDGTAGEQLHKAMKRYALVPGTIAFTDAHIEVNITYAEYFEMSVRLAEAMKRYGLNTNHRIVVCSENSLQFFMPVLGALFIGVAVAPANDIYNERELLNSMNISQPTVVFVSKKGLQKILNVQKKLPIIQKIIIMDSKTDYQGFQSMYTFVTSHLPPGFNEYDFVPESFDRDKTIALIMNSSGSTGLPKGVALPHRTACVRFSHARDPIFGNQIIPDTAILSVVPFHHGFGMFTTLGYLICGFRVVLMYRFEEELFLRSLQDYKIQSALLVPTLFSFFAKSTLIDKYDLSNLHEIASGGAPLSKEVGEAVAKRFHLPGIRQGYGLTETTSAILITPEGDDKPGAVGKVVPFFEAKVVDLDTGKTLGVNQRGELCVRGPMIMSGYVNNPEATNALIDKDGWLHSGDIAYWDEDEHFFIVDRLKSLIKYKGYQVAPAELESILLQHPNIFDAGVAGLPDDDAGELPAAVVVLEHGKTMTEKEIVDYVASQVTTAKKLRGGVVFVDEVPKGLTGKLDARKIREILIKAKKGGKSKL
DNA dC->dU-editing enzyme APOBEC-3G (Homo sapiens), sequence (Q9HC16 whole entry, looked up): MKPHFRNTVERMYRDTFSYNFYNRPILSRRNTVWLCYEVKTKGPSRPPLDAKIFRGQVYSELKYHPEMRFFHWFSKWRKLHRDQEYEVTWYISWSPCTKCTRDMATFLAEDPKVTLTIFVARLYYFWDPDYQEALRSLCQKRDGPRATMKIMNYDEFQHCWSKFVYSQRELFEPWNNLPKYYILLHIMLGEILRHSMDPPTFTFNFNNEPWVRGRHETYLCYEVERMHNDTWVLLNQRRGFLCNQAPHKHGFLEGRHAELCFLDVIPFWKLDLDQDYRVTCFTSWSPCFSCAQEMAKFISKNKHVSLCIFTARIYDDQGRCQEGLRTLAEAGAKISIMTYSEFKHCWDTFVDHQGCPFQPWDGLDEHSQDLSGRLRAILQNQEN

Regarding `COc1ccc(-c2cc(=O)c3c(O)cc(O[C@H]4OC(COC5OC(C)C(O)C(O)[C@H]5O)C(O)C(O)C4O)cc3o2)cc1O` (some centres not stated), the Potency result in [1], in test [2], in test [3], in test [5], in test [7] and in test [8] was “inactive” throughout. Further, the Potency result in test [9], in test [10], in test [11], in test [12], in test [13] and in test [14] was “inactive” in each case. Moreover, the Potency entry in test [15], in test [16] and in [17] was “inactive” throughout. In test [4], the activity change, negative = inhibition was 5.51% (inactive). The figures for the max response in [4] (setting [21]) and in test [4] (setting [22]) were 6.56% and 15.8%, respectively. For the same compound, the activity, negative = inhibition was 15% (inactive) in [6] (parasite line A) and 23.4% (inactive) in test [6] (parasite line B).
In the case of `NCC1CCC(N)C(O[C@@H]2C(O)[C@H](O[C@H]3OC(CO)C(O)C(N)C3O)[C@@H](N)C[C@H]2N)O1` (some centres not stated), the Potency entry in test [1], in [2], in test [3], in [18], in test [5] and in [7] was “inactive” each time. In addition, the Potency entry in [8], in test [9], in test [10], in test [11], in [12] and in test [13] was “inactive” throughout. Further, the Potency result in [14], in test [15], in [16] and in [17] was “inactive” in each case. Further, in test [4], the activity change, negative = inhibition was 9.66% (inactive). The max response in test [4] (setting [21]) was determined as 28.1%; in test [4] (setting [22]), 44.9%. Also, the activity, negative = inhibition is 7.73% (inactive) in [6] (parasite line A) and 10.2% (inactive) in test [6] (parasite line B).
On to `CC(C)=CCC[C@](C)(O)C1CC=C(C)CC1` (some centres not stated), for which the Potency entry in test [2], in test [3], in test [5], in [7], in test [8] and in [9] was “inactive” in each case. Also, the Potency result in test [10], in test [11], in test [12], in [13], in test [14] and in test [15] was “inactive” throughout. Besides, the Potency entry in [16] and in test [17] was “inactive” throughout. Further, the activity change, negative = inhibition in test [4] is 6.04% (inactive). Besides, the max response in test [4] (setting [21]) is -2.85%; in test [4] (setting [22]), 4.12%. Moreover, the results for the activity, negative = inhibition in test [6] (parasite line A) and in [6] (parasite line B) were -5.22% (inactive) and 7.19% (inactive), respectively.
Regarding `O=c1ccn([C@H]2C[C@H](O)[C@@H](CO)O2)c(=O)[nH]1`, the Potency entry in [1] and in test [18] was “inactive” each time. In test [4], the activity change, negative = inhibition is 5.4% (inactive). In addition, the max response in [4] (setting [21]) came to 9.77%; in [4] (setting [22]) it was 16.3%. For the same compound, the outcome in test [19] was inactive.
As to `N[C@H](Cc1ccc(O)cc1)C(=O)O`, the activity change, negative = inhibition in [4] is 2.68% (inactive). Moreover, the max response in test [4] (setting [21]) is -25.6%; in test [4] (setting [22]) it was -23%. Also, the Potency result in [18] was “inactive”. Also, the result in test [19] was inactive.
As to `C[C@]12C=CC(=O)C=C1CCC1C2C(O)C[C@]2(C)C1CC[C@]2(O)C(=O)CO` (some centres not stated), the Potency result in test [20], in [2], in test [3], in test [18], in test [5] and in test [7] was “inactive” throughout. Also, the Potency result in test [8], in [9], in test [10], in [11], in test [12] and in test [13] was “inactive” each time. Moreover, the Potency entry in [14], in test [15], in [16] and in test [17] was “inactive” in each case. For the same compound, the activity change, negative = inhibition in [4] is 4.07% (inactive). Also, the max response in test [4] (setting [21]) turned out to be 19.1%; in test [4] (setting [22]), 24.5%. Also, the values for the activity, negative = inhibition in test [6] (parasite line A) and in test [6] (parasite line B) were 13% (inactive) and 6.28% (inactive), respectively.
